High-throughput results from PubChem BioAssay.
Shown are actives, neighbours in structure and some others; about 3.1% of the full set was active somewhere.
PLK1 PBD inh: inhibitors of human PLK1 polo-box domain binding; Plk1 PBD binding of FITC phosphopeptide, fluorescence polarization; Potency, µM, for the others: max response, negative = inhibition, usual class: inhibitors; 2.8% of 360,000 active; AID 720504; P53350; further: series mostly up to about 57 µM; on the % scale 0 is the no-effect control and ±100 the full control effect; nearly all actives have a fitted effect of over 65% in size
VDR inhibitor: inhibitors of human vitamin D receptor; P11473; VDR-SRC2-3 peptide fluorescence polarization, 2 h; Potency, µM, for inactives: max response, negative = inhibition, usual class: inhibitors; 0.93% of 400,000 active; further: on the % scale 0 is the no-effect control and ±100 the full control effect
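FP read-out; VDR + SRC2-3 coactivator peptide; 23 nl compound by pintool; 2 h RT incubation; reagents held at 4 deg C, protected from light.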
Tb PFK block: blocks T. brucei phosphofructokinase | O15648 | T. brucei PFK, ADP-Glo luminescence | Potency, µM (top dose mostly 57.5 µM), inactives show top-dose activity, negative = inhibition, most hits filed as inhibitors | 0.17% of 330,000 active | AID 485367;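 further: 0% = uninhibited 1x PFK enzyme wells and -100% = no-enzyme wells; nearly all actives have a fitted effect of over 60% in size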
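Activity is normalized to no-enzyme wells (full inhibition) and 1.25 nM enzyme wells (no inhibition). Reaction: 0.5 mM F6P, 0.1 mM ATP, 45 min RT, ADP-Glo luminescence; concentration-response curves fitted and classed by quality.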
S-ASM inh: human S-ASM enzyme inhibition; P17405; 0.006% of 340,000 active; Potency, µM (titrated, usually from 57.5 µM), for inactives: at the top dose activity change, negative = inhibition, hits mostly inhibitors; placental ASM, HMU-PC fluorogenic substrate, 60 min
Target sequence (P17405 47-631 limits assumed): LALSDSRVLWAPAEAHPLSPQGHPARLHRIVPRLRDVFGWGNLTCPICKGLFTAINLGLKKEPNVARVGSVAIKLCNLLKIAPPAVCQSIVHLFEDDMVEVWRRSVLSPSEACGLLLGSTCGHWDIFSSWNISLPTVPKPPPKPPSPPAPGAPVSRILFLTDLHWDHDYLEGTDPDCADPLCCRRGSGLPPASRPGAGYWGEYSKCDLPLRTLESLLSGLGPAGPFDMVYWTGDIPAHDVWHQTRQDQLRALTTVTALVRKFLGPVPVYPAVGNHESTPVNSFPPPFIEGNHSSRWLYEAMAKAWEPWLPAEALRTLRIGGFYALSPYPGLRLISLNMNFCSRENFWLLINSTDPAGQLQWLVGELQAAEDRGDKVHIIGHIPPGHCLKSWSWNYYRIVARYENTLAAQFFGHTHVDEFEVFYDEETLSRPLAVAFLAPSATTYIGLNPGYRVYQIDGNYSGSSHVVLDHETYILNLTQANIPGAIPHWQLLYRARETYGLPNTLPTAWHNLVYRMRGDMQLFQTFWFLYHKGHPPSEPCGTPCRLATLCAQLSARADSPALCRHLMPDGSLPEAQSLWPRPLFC
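Fluorescence read-out (Ex 386 nm, Em 447 nm) after stopping the reaction at pH 10. Enzyme: ASM from human placenta; substrate HMU-PC0, 9 uM final; 60 min, 37 °C. Compound preincubation 10 min, ambient temperature.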
Pin1 inh: human Pin1 inhibition; Q13526; Pin1 FP peptide displacement, HiFluor488, 10 min; Potency, µM (titrated, usually from 115 µM), for inactives: at the highest dose activity, negative = inhibition, usual class: inhibitors; 0.009% of 390,000 active; AID 504891; active means well fitted inhibition curve with a large enough effect in the polarisation, with a control signal flat, not every such curve was filed as active; inconclusive means small, poorly fitted or top-dose-only effect, or effect the other way, or a change in a side signal; inactive means no such curve, though single readings can be large or run the other way; the % refers to the polarisation; further: on the % scale 0 is the no-effect control and ±100 the full control effect
TDP1 block: blocks human tyrosyl-DNA phosphodiesterase 1; Q9NUW8; recombinant TDP1, AlphaScreen DNA substrate cleavage; Potency, µM (highest dose often 130 µM), inactives show at the highest dose activity change, negative = inhibition, actives largely listed as inhibitors; 0.28% of 350,000 active; AID 485290; further: on the % scale 0 is the no-effect control and ±100 the full control effect; nearly all actives have a fitted effect of over 40% in size
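Tdp1 1 nM final; 15 min RT w/ cpd; substrate 15 nM, 5 min; beads 10 ug/ml, 10 min; AlphaScreen read. Neg ctrl: no enzyme.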
TbPYK confirm: Trypanosoma brucei pyruvate kinase inhibition, cherry-pick confirmation | shares compounds with PLK1 PBD inh | recombinant TbPYK, Kinase-Glo ATP luminescence | Potency, µM (highest dose often 76.9 µM), without a hit: at the top dose activity change, negative = inhibition, actives largely listed as inhibitors | 67% of 890 active; further: on the % scale 0 is the no-effect control and ±100 the full control effect; nearly all actives have a fitted effect of over 70% in size
TbPYK ADP-Glo: inhibits T. brucei pyruvate kinase in orthogonal ADP-Glo assay | shares compounds with PLK1 PBD inh | recombinant TbPYK, ADP-Glo luminescence, 60 min | Potency, µM (titrated, usually from 76.9 µM), for inactives: at the top dose activity change, negative = inhibition, most hits filed as inhibitors | 62% of 890 active | AID 720584; further: on the % scale 0 is the no-effect control and ±100 the full control effect; nearly all actives have a fitted effect of over 75% in size
Starred values were filed as active, the others as inactive; ? = inconclusive; / = no result shown; [ ] = another dose, or the depositor's remark. Unless noted, the call rests on the fitted dose curve; in most records, active means well fitted curve in the direction sought with a large enough effect; inconclusive means small, poorly fitted or top-dose-only effect, or another doubt; inactive means no such curve, though single readings can be large; an effect the other way counts as inactive or inconclusive. Potency means the concentration at half of the fitted maximal effect.

SMILES	PLK1 PBD inh	VDR inhibitor	Tb PFK block	S-ASM inh	Pin1 inh	TDP1 block	TbPYK confirm	TbPYK ADP-Glo
CC1(C)CC(=O)C(C(c2ccco2)C2C(=O)CC(C)(C)CC2=O)C(=O)C1	6.7µM*	?	?	-1%	-12%	-7%	11µM*	?
Cc1cc(C)n2ncc(C(=O)Nc3ccccc3)c2n1	/	/	/	/	12%	/	/	/
CCOC(=O)C(=C1Nc2ccccc2N1)n1c(-c2ccco2)nc2ccccc21	?	/	/	/	/	/	-72%	35µM*
Cc1cc(Br)ccc1NC(=O)CN(C)C(=O)Cn1c(=O)cnc2ccccc21	-15%	6%	5%	/	-3%	-15%	?	?
COC(=O)c1sc2ccccc2c1NC(=O)c1cccs1	-2%	-3%	-2%	-2%	1%	0%	/	/
NC(=O)Cn1c(=O)n(Cc2ccco2)c(=O)c2c3c(sc21)CCCCC3	?	89µM*	?	-3%	?	/	?	?
CCOC(=O)c1ccc(-n2cnc3c(c2=N)C(c2cccc(OC)c2)c2c(ccc4ccccc24)O3)cc1 (stereo not drawn)	/	/	/	/	10%	3%	/	/
O=C(COc1cccc2c1CCN(Cc1ccccc1F)C2=O)N1CCCCC1	5%	5%	0%	5%	2%	5%	/	/
COc1cccc(OC)c1C1=Nn2c(nnc2-c2ccccc2O)SC1	/	/	/	/	1%	7%	/	/
Cc1ccc2c(c1)C(N1CCCC1=O)CC(c1ccco1)N2 (stereo not drawn)	?	-13%	?	19%	-9%	4%	-11%	-6%
Nc1c(C(=O)Nc2ccc(Cl)cc2)sc2nc(N3CCOCC3)c3c(c12)CCCC3	?	12%	0%	4%	6%	2%	?	?
COc1ccccc1-n1c(=S)[nH]c2c(sc(=S)n2-c2ccccc2C)c1=O	27µM*	?	-2%	97%	15%	7%	5µM*	14µM*
CCCCN1CC(O)C(O)C(O)C1CO (stereo not drawn)	/	-2%	/	/	/	/	/	/
Cc1ccc(-c2nc(-c3cc4cc(Cl)ccc4oc3=O)sc2C)cc1	/	-10%	/	/	?	-8%	/	/
Oc1[nH]c(=S)sc1C=C1N=c2ccccc2=N1	-4%	-6%	-1%	5%	-1%	6%	22µM*	?
O=C1C=CC(=O)N1c1ccc(OC(F)F)cc1	3.4µM*	16µM*	?	3%	-1%	5%	-13%	-8%
Cc1cc(C)nc(NS(=O)(=O)c2ccc(NC(=O)c3cc(-c4ccccc4)nc4ccccc34)cc2)n1	-25%	15%	7%	36%	31%	5%	/	/
CC1(C)CC(=O)C(C(C2=C(O)CC(C)(C)CC2=O)c2cccc(O)c2)C(=O)C1 (stereo not drawn)	?	-20%	0%	0%	-4%	8%	/	/
COc1ccc(S(=O)(=O)NCCS(=O)(=O)N2CCN(c3ccccc3F)CC2)cc1	/	9%	/	/	-7%	1%	/	/
C=C(CN(C)C)C(=O)c1cc(C)ccc1C	2.7µM*	45µM*	/	0%	60%	/	5.6µM*	16µM*
